Laboratory results taken from PubChem BioAssay AID1159580 (chemical genetic matrix, 2015).
Hit rate of the full screen: of about 5,500 compounds, about 2,000 (36%) were called active. Inconclusive results (about 18%) are left out. Rule as the data show it: active = normalized growth mostly below about 0.91 (no sharp cut-off); inconclusive = no clear call, values can overlap the other calls; inactive = mostly above about 0.92. Some of the results follow.

Test: chemical genetic growth profiling, strain panel (AID 1159580);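 also: tested at 20 µM; growth read once vehicle control cultures reached saturation at 30 °C; 1 = growth at the plate median or of vehicle wells; lower values mean less growth of the strain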
Conditions: growth OD

Measured: normalized growth

CC(=O)O[C@H]1CC[C@]2(C)C3CC(=O)[C@]4(C)C(C(C)=O)=CCC4C3CC[C@H]2C1 (stereo partly specified)
inactive: S. cerevisiae deletion strains, locus YAL021C, strain ccr4, hits give low values 1 | S. cerevisiae deletion strains, locus YAL026C, strain drs2, hits give low values 0.997 | S. cerevisiae deletion strains, locus YAL030W, strain snc1, hits give low values 1 | S. cerevisiae deletion strains, locus YBL061C, strain skt5, hits give low values 0.994 | S. cerevisiae deletion strains, locus YBR009C, strain hhf1, hits give low values 0.996 | S. cerevisiae deletion strains, locus YBR021W, strain FUR4, hits give low values 1 | S. cerevisiae deletion strains, locus YBR023C, strain chs3, hits give low values 0.995 | S. cerevisiae deletion strains, locus YBR171W, strain sec66, hits give low values 0.995 | S. cerevisiae deletion strains, locus YBR229C, strain ROT2, hits give low values 0.997 | S. cerevisiae deletion strains, locus YBR231C, strain swc5, hits give low values 1 | S. cerevisiae deletion strains, locus YBR279W, strain paf1, hits give low values 0.996 | S. cerevisiae deletion strains, locus YCL011C, strain gbp2, hits give low values 0.984 | S. cerevisiae deletion strains, locus YCL016C, strain dcc1, hits give low values 0.992 | S. cerevisiae deletion strains, locus YCL029C, strain bik1, hits give low values 0.987 | S. cerevisiae deletion strains, locus YCL061C, strain MRC1, hits give low values 0.994 | S. cerevisiae deletion strains, locus YCL069W, strain vba3, hits give low values 0.992 | S. cerevisiae deletion strains, locus YCR088W, strain abp1, hits give low values 0.987 | S. cerevisiae deletion strains, locus YDL005C, strain med2, hits give low values 0.984 | S. cerevisiae deletion strains, locus YDL035C, strain GPR1, hits give low values 0.956 | S. cerevisiae deletion strains, locus YDL040C, strain nat1, hits give low values 0.993 | S. cerevisiae deletion strains, locus YDL074C, strain BRE1, hits give low values 0.967 | S. cerevisiae deletion strains, locus YDL101C, strain DUN1, hits give low values 1 | S. cerevisiae deletion strains, locus YDL185W, strain tfp1, hits give low values 1.02 | S. cerevisiae deletion strains, locus YDL192W, strain arf1, hits give low values 0.978 | S. cerevisiae deletion strains, locus YDR001C, strain nth1, hits give low values 0.994 | S. cerevisiae deletion strains, locus YDR069C, strain doa4, hits give low values 1.02 | S. cerevisiae deletion strains, locus YDR101C, strain arx1, hits give low values 0.988 | S. cerevisiae deletion strains, locus YDR137W, strain rgp1, hits give low values 0.924 | S. cerevisiae deletion strains, locus YDR159W, strain sac3, hits give low values 0.921 | S. cerevisiae deletion strains, locus YDR162C, strain NBP2, hits give low values 0.987 | S. cerevisiae deletion strains, locus YDR195W, strain ref2 1 | S. cerevisiae deletion strains, locus YDR297W, strain sur2, hits give low values 0.998 | S. cerevisiae deletion strains, locus YDR318W, strain mcm21, hits give low values 0.988 | S. cerevisiae deletion strains, locus YDR334W, strain swr1, hits give low values 1.01 | S. cerevisiae deletion strains, locus YDR335W, strain msn5, hits give low values 1 | S. cerevisiae deletion strains, locus YDR388W, hits give low values 0.998 | S. cerevisiae deletion strains, locus YDR502C, strain sam2, hits give low values 0.978 | S. cerevisiae deletion strains, locus YEL003W, strain gim4, hits give low values 0.996 | S. cerevisiae deletion strains, locus YEL037C, strain rad23, hits give low values 1.01 | S. cerevisiae deletion strains, locus YEL061C, strain CIN8 (second series), hits give low values 1 | S. cerevisiae deletion strains, locus YEL061C, strain CIN8, hits give low values 0.993 | S. cerevisiae deletion strains, locus YER015W, strain faa2, hits give low values 1 | S. cerevisiae deletion strains, locus YER016W, strain bim1, hits give low values 0.994 | S. cerevisiae deletion strains, locus YER110C, hits give low values 1.01 | S. cerevisiae deletion strains, locus YER111C, strain swi4, hits give low values 1.01 | S. cerevisiae deletion strains, locus YER155C, strain BEM2 (second series), hits give low values 0.963 | S. cerevisiae deletion strains, locus YER155C, strain BEM2, hits give low values 0.983 | S. cerevisiae deletion strains, locus YER167W, strain BCK2, hits give low values 0.982 | S. cerevisiae deletion strains, locus YFR010W, strain ubp6, hits give low values 1 | S. cerevisiae deletion strains, locus YGL078C, strain dbp3, hits give low values 1.01 | S. cerevisiae deletion strains, locus YGL086W, strain mad1, hits give low values 0.968 | S. cerevisiae deletion strains, locus YGL167C, strain pmr1, hits give low values 0.985 | S. cerevisiae deletion strains, locus YGL173C, strain kem1, hits give low values 0.995 | S. cerevisiae deletion strains, locus YGL227W, strain vid30, hits give low values 0.996 | S. cerevisiae deletion strains, locus YGL240W, strain doc1, hits give low values 1.01 | S. cerevisiae deletion strains, locus YGL248W, strain PDE1, hits give low values 0.99 | S. cerevisiae deletion strains, locus YGL253W, strain hxk2, hits give low values 0.982 | S. cerevisiae deletion strains, locus YGR078C, strain PAC10, hits give low values 0.983 | S. cerevisiae deletion strains, locus YGR135W, strain pre9, hits give low values 1.01 | S. cerevisiae deletion strains, locus YGR229C, strain SMI1, hits give low values 0.995 | S. cerevisiae deletion strains, locus YGR252W, strain gcn5, hits give low values 1.05 | S. cerevisiae deletion strains, locus YHR013C, strain ard1, hits give low values 0.934 | S. cerevisiae deletion strains, locus YHR027C, strain rpn1, hits give low values 0.988 | S. cerevisiae deletion strains, locus YHR079C, strain IRE1 (second series), hits give low values 0.997 | S. cerevisiae deletion strains, locus YHR094C, strain hxt1, hits give low values 1 | S. cerevisiae deletion strains, locus YHR129C, strain ARP1, hits give low values 0.982 | S. cerevisiae deletion strains, locus YHR142W, strain chs7, hits give low values 0.972 | S. cerevisiae deletion strains, locus YHR200W, strain rpn10, hits give low values 1.01 | S. cerevisiae deletion strains, locus YIL066C, strain RNR3, hits give low values 0.98 | S. cerevisiae deletion strains, locus YIL073C, strain SPO22, hits give low values 1.03 | S. cerevisiae deletion strains, locus YIL125W, strain kgd1, hits give low values 0.989 | S. cerevisiae deletion strains, locus YIR030C, strain dcg1, hits give low values 0.998 | S. cerevisiae deletion strains, locus YJL092W, strain hpr5, hits give low values 0.988 | S. cerevisiae deletion strains, locus YJL095W, strain BCK1 (second series), hits give low values 0.997 | S. cerevisiae deletion strains, locus YJL095W, strain BCK1, hits give low values 1.02 | S. cerevisiae deletion strains, locus YJL115W, strain asf1, hits give low values 1 | S. cerevisiae deletion strains, locus YJL129C, strain trk1, hits give low values 1.01 | S. cerevisiae deletion strains, locus YJL134W, strain LCB3, hits give low values 0.988 | S. cerevisiae deletion strains, locus YJL154C, strain vps35, hits give low values 1 | S. cerevisiae deletion strains, locus YJL164C, strain tpk1, hits give low values 0.988 | S. cerevisiae deletion strains, locus YJL166W, strain qcr8, hits give low values 0.991 | S. cerevisiae deletion strains, locus YJL168C, strain set2, hits give low values 0.995 | S. cerevisiae deletion strains, locus YJL187C, strain SWE1 (second series), hits give low values 1.01 | S. cerevisiae deletion strains, locus YJR043C, strain POL32, hits give low values 1.01 | S. cerevisiae deletion strains, locus YKL009W, strain mrt4, hits give low values 0.965 | S. cerevisiae deletion strains, locus YKL068W, hits give low values 0.988 | S. cerevisiae deletion strains, locus YKL085W, strain MDH1 (second series), hits give low values 0.992 | S. cerevisiae deletion strains, locus YKL085W, strain MDH1, hits give low values 0.992 | S. cerevisiae deletion strains, locus YKL160W, strain elf1, hits give low values 0.996 | S. cerevisiae deletion strains, locus YKR026C, strain gcn3, hits give low values 0.972 | S. cerevisiae deletion strains, locus YKR091W, strain srl3, hits give low values 0.993 | S. cerevisiae deletion strains, locus YLL001W, strain dnm1, hits give low values 0.986 | S. cerevisiae deletion strains, locus YLL026W, hits give low values 0.994 | S. cerevisiae deletion strains, locus YLL041C, strain sdh2, hits give low values 0.991 | S. cerevisiae deletion strains, locus YLR027C, strain aat2, hits give low values 0.993 | S. cerevisiae deletion strains, locus YLR039C, strain RIC1, hits give low values 1 | S. cerevisiae deletion strains, locus YLR058C, strain SHM2, hits give low values 1.02 | S. cerevisiae deletion strains, locus YLR102C, strain apc9, hits give low values 1 | S. cerevisiae deletion strains, locus YLR221C, strain rsa3, hits give low values 0.978 | S. cerevisiae deletion strains, locus YLR258W, strain gsy2, hits give low values 1 | S. cerevisiae deletion strains, locus YLR262C, strain YPT6 (second series), hits give low values 0.961 | S. cerevisiae deletion strains, locus YLR262C, strain YPT6, hits give low values 0.944 | S. cerevisiae deletion strains, locus YLR268W, strain sec22, hits give low values 0.965 | S. cerevisiae deletion strains, locus YLR320W, strain mms22, hits give low values 0.922 | S. cerevisiae deletion strains, locus YLR330W, strain CHS5, hits give low values 0.969 | S. cerevisiae deletion strains, locus YLR342W, strain FKS1 (second series), hits give low values 0.947 | S. cerevisiae deletion strains, locus YLR342W, strain FKS1, hits give low values 0.976 | S. cerevisiae deletion strains, locus YLR357W, strain rsc2, hits give low values 1.01 | S. cerevisiae deletion strains, locus YLR370C, strain arc18, hits give low values 1.01 | S. cerevisiae deletion strains, locus YLR371W, strain rom2, hits give low values 1.02 | S. cerevisiae deletion strains, locus YLR384C, strain iki3, hits give low values 0.984 | S. cerevisiae deletion strains, locus YML016C, strain PPZ1, hits give low values 1 | S. cerevisiae deletion strains, locus YML032C, strain rad52, hits give low values 1 | S. cerevisiae deletion strains, locus YML120C, strain ndi1, hits give low values 1 | S. cerevisiae deletion strains, locus YML124C, strain tub3, hits give low values 1 | S. cerevisiae deletion strains, locus YMR058W, strain fet3, hits give low values 0.986 | S. cerevisiae deletion strains, locus YMR078C, strain ctf18, hits give low values 0.999 | S. cerevisiae deletion strains, locus YMR125W, strain sto1, hits give low values 1.01 | S. cerevisiae deletion strains, locus YMR129W, hits give low values 0.991 | S. cerevisiae deletion strains, locus YMR205C, strain PFK2, hits give low values 0.95 | S. cerevisiae deletion strains, locus YMR223W, strain ubp8, hits give low values 0.993 | S. cerevisiae deletion strains, locus YMR231W, strain pep5, hits give low values 1.01 | S. cerevisiae deletion strains, locus YMR307W, strain GAS1, hits give low values 0.97 | S. cerevisiae deletion strains, locus YNL067W, strain RPL9B, hits give low values 1.02 | S. cerevisiae deletion strains, locus YNL209W, strain ssb2, hits give low values 1.01 | S. cerevisiae deletion strains, locus YNL233W, strain BNI4, hits give low values 0.988 | S. cerevisiae deletion strains, locus YNL248C, strain rpa49, hits give low values 0.984 | S. cerevisiae deletion strains, locus YNL250W, strain rad50, hits give low values 1.01 | S. cerevisiae deletion strains, locus YNL271C, strain bni1, hits give low values 1.01 | S. cerevisiae deletion strains, locus YNL298W, strain CLA4, hits give low values 1 | S. cerevisiae deletion strains, locus YNL307C, strain MCK1, hits give low values 0.934 | S. cerevisiae deletion strains, locus YNL322C, strain KRE1 (second series), hits give low values 0.975 | S. cerevisiae deletion strains, locus YNR049C, strain mso1, hits give low values 0.99 | S. cerevisiae deletion strains, locus YNR052C, strain pop2, hits give low values 1.03 | S. cerevisiae deletion strains, locus YOL006C, strain TOP1, hits give low values 0.907 | S. cerevisiae deletion strains, locus YOL012C, strain htz1 1.19 | S. cerevisiae deletion strains, locus YOL147C, strain pex11, hits give low values 1 | S. cerevisiae deletion strains, locus YOR001W, strain rrp6, hits give low values 0.995 | S. cerevisiae deletion strains, locus YOR061W, strain CKA2, hits give low values 1 | S. cerevisiae deletion strains, locus YOR069W, strain VPS5, hits give low values 0.997 | S. cerevisiae deletion strains, locus YOR070C, strain gyp1, hits give low values 1.01 | S. cerevisiae deletion strains, locus YOR080W, strain dia2, hits give low values 1.01 | S. cerevisiae deletion strains, locus YOR083W, strain WHI5, hits give low values 1 | S. cerevisiae deletion strains, locus YOR106W, strain vam3, hits give low values 1.01 | S. cerevisiae deletion strains, locus YOR136W, strain idh2, hits give low values 0.984 | S. cerevisiae deletion strains, locus YOR144C, strain elg1, hits give low values 1 | S. cerevisiae deletion strains, locus YOR184W, strain ser1, hits give low values 0.893 | S. cerevisiae deletion strains, locus YOR265W, strain rbl2, hits give low values 1 | S. cerevisiae deletion strains, locus YOR270C, strain vph1, hits give low values 0.843 | S. cerevisiae deletion strains, locus YOR290C, strain snf2, hits give low values 0.996 | S. cerevisiae deletion strains, locus YOR316C, strain cot1, hits give low values 0.996 | S. cerevisiae deletion strains, locus YPL051W, strain arl3, hits give low values 0.998 | S. cerevisiae deletion strains, locus YPL078C, strain atp4, hits give low values 0.991 | S. cerevisiae deletion strains, locus YPL106C, strain sse1, hits give low values 0.976 | S. cerevisiae deletion strains, locus YPL240C, strain hsp82, hits give low values 0.995 | S. cerevisiae deletion strains, locus YPL241C, strain CIN2, hits give low values 0.988 | S. cerevisiae deletion strains, locus YPR119W, strain clb2, hits give low values 1 | S. cerevisiae deletion strains, locus YPR141C, strain kar3, hits give low values 1 | S. cerevisiae deletion strains, locus YPR163C, strain tif3, hits give low values 0.983 | S. cerevisiae deletion strains, locus YPR167C, strain met16, hits give low values 0.994 | S. cerevisiae deletion strains, strain wtn01, hits give low values 0.973 | S. cerevisiae strains, strain wild type, hits give low values 0.996
active: S. cerevisiae deletion strains, locus YDR392W, strain spt3, hits give low values 0.628 | S. cerevisiae deletion strains, locus YKR001C, strain vps1, hits give low values 0.897 | S. cerevisiae deletion strains, locus YLR418C, strain cdc73, hits give low values 0.839 | S. cerevisiae deletion strains, locus YNL071W, strain lat1, hits give low values 0.91
